Reference: the supplement of paper PMC10849652
The full data set covers some 7,900 targets. This sample favours those with a hit. About 0.6% of all pairs of compound and target were hits. Unmarked numbers belong to inactive results.

Tests used:
Assay in all cases: log2 fold change, soluble protein after heating vs DMSO (PISA); higher = thermal stabilisation; K562 cells, 10 uM, 30 min; active = over 0.2 and 3.5 SD of the protein, either way, in both replicates (recomputed)
[1] = compound: C1=CC=C(C=C1)[C@H](COC2=CC3=C(C=C2)NC(=O)N3)NC(=O)C4=CC=CN(C4=O)CC5=CC(=C(C=C5)F)F
Procedure, shortened: (§1)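 K562 cells (2×10^6 cells/mL) were treated with 10 μM compound for 30 min, and aliquots were heated for 3 min over 48°C-58°C. Pooled aliquots were extracted in PBS with 0.5% NP-40 at 4°C, and the supernatant after 21,000xg for 90 min was measured by TMTpro 16plex LC-MS/MS with channel sums equalised. Reported thermal stability, relative to control samples and from duplicates, is a log2 fold change.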

[2] = compound: CC1=C(SC2=C1C(=N[C@H](C3=NN=C(N32)C)CC(=O)N)C4=CC=C(C=C4)Cl)C
Procedure, shortened: as §1

[3] = compound: CC1=C2C(=CC=C1)N=C(N(C2=O)C3=CC=CC=C3C)CN4C=NC5=C(N=CN=C54)N
Procedure, shortened: as §1

[4] = compound: Cc1sc2c(c1C)C(c1ccc(Cl)cc1)=N[C@@H](CC(=O)OC(C)(C)C)c1nnc(C)n1-2
Procedure, shortened: as §1

[5] = compound: c1ccc([C@@H]2C[C@H]2NC2CCNCC2)cc1
Procedure, shortened: as §1

Chain of UniProt Q13422 (Q13422 whole entry, looked up): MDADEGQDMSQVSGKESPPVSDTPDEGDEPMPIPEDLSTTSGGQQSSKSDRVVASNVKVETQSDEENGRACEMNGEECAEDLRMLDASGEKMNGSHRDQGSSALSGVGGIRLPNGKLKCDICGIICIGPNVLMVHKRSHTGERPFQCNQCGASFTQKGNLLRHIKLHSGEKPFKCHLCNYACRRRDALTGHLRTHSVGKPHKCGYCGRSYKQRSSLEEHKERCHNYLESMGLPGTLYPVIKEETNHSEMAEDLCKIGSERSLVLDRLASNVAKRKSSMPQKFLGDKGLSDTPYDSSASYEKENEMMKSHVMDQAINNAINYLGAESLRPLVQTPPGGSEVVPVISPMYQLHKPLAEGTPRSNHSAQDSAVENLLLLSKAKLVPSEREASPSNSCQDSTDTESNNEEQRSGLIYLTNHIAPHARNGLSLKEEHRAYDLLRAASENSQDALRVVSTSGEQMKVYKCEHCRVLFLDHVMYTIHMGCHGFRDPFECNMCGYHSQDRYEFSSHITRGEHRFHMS
Chain of UniProt Q8IWA4 (Q8IWA4 whole entry, looked up): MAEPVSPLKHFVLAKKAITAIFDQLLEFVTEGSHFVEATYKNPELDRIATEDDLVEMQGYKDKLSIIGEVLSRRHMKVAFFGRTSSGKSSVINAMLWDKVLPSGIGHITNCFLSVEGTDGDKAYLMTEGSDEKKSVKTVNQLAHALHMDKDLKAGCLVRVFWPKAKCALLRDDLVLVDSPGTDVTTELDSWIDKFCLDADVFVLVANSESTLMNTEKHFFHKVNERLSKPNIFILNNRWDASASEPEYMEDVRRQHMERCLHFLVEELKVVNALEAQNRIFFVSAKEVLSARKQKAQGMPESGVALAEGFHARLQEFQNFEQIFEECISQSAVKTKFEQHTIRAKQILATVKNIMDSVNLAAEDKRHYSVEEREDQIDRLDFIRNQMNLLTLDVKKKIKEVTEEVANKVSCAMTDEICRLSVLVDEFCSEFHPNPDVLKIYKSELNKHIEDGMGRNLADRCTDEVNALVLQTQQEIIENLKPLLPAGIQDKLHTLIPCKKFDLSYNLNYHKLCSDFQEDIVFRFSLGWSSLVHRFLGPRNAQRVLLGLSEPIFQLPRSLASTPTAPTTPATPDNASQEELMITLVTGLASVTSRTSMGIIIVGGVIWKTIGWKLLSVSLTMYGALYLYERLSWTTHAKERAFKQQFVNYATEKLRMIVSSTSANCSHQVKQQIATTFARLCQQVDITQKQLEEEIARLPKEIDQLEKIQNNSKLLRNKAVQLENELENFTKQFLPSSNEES
Chain of UniProt P07948 (P07948 whole entry, looked up): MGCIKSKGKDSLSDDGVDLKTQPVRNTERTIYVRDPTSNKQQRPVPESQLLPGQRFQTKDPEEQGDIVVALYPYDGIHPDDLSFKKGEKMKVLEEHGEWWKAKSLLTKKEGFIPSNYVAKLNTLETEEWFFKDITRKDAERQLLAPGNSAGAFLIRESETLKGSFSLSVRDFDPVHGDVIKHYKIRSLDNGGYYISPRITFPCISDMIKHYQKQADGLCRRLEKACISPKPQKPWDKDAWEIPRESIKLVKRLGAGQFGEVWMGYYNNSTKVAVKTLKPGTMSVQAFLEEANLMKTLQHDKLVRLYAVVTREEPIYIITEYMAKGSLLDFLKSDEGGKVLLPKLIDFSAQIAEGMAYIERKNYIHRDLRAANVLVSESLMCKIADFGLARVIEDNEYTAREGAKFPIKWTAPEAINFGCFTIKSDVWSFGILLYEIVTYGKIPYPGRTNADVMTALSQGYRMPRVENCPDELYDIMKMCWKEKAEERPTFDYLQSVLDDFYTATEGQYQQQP
Chain of UniProt Q7Z4S6 (Q7Z4S6 whole entry, looked up): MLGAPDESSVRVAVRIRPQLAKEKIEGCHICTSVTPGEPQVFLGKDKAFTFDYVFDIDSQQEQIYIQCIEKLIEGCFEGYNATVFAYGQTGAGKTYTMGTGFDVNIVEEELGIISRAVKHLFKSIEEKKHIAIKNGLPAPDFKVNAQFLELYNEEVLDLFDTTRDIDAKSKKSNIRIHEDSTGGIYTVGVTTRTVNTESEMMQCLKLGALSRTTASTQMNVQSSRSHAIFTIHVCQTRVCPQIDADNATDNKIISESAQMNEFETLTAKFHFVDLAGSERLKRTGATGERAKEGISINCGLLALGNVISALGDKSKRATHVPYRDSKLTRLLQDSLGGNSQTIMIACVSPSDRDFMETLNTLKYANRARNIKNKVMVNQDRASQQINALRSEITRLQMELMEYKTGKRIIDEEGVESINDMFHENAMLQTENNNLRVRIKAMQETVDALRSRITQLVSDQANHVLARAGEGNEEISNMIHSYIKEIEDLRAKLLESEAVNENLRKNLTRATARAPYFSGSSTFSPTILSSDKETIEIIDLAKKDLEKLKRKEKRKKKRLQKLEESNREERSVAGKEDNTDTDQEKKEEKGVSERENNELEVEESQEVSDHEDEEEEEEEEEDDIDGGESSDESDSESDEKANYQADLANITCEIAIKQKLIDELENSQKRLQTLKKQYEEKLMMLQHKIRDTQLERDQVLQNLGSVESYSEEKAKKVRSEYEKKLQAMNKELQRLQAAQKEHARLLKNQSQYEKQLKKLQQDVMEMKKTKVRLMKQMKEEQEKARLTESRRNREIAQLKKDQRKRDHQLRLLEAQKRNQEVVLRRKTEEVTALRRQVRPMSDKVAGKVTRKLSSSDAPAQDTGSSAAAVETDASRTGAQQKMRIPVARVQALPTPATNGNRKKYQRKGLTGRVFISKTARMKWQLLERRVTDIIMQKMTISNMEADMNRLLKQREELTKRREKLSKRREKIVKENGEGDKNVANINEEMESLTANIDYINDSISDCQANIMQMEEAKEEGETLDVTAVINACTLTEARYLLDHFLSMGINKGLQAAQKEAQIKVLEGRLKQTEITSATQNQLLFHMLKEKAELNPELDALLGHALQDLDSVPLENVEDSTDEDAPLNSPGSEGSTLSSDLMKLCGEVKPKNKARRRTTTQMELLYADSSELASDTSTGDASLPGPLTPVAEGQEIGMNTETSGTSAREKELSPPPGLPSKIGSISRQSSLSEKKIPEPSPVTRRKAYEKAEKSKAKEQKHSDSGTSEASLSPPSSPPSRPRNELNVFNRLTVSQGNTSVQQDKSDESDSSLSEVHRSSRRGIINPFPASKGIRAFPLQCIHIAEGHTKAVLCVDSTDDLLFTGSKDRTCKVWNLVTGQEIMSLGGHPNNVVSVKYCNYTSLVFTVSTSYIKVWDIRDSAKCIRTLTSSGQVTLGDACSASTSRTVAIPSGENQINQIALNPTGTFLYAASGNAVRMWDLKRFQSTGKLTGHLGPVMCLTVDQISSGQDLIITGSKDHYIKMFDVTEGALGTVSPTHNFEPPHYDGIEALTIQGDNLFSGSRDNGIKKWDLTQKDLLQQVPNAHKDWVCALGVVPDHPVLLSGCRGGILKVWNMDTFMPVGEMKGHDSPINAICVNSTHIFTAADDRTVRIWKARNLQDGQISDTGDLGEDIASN
Chain of UniProt Q9UGP4 (Q9UGP4 whole entry, looked up): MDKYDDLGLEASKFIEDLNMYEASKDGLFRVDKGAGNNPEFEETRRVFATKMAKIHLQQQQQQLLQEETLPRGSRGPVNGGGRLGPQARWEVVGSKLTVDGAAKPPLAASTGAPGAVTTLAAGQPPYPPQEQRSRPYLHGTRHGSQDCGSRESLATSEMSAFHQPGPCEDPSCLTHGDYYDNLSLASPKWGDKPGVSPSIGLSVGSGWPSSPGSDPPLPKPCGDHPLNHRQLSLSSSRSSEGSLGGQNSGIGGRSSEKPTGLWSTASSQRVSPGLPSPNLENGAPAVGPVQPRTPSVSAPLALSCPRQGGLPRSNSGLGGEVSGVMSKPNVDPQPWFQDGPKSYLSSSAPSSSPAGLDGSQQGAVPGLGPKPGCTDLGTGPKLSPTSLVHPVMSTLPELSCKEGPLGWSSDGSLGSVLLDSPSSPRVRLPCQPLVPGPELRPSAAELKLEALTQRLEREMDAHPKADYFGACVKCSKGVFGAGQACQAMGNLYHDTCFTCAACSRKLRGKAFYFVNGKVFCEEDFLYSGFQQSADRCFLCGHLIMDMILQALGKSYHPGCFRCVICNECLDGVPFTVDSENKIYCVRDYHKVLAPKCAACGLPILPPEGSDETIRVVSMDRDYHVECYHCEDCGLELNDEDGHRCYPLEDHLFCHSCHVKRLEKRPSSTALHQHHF
Chain of UniProt P48449 (P48449 whole entry, looked up): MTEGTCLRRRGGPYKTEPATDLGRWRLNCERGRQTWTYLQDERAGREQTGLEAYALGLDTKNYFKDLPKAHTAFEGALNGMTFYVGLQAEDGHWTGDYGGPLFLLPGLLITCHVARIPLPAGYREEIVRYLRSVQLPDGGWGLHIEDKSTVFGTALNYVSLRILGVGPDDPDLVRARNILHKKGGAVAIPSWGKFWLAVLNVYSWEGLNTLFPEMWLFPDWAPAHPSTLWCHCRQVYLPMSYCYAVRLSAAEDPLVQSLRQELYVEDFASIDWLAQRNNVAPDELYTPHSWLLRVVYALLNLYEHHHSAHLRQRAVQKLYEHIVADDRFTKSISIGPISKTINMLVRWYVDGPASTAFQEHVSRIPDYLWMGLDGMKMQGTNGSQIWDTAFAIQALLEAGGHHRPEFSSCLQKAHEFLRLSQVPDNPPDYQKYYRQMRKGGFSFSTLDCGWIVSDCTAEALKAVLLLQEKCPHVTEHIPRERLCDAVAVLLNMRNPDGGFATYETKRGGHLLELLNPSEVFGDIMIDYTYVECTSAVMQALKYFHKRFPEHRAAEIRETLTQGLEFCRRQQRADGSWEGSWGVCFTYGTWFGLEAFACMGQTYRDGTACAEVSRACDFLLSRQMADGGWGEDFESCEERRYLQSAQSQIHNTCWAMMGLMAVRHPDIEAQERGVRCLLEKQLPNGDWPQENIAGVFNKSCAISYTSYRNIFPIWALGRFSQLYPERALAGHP
Chain of UniProt Q9BQD3 (Q9BQD3 whole entry, looked up): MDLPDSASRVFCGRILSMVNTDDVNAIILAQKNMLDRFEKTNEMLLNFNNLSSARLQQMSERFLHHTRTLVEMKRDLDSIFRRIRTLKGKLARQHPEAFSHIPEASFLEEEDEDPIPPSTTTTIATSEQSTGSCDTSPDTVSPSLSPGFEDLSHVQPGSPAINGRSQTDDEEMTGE

Row | Target | log2 fold change [1] | log2 fold change [2] | log2 fold change [3] | log2 fold change [4] | log2 fold change [5]
1 | ILVBL (UniProt A1L0T0) | -0.016 | 0.371 (active) | 0.075 | -0.067 | -0.127
2 | MCCC2 (UniProt Q9HCC0) | 0.029 | 0.038 | -0.027 | -0.022 | 0.026
3 | MAP4K4 isoform 3 (UniProt O95819) | 0.009 | 0.032 | 0.044 | 0.04 | 0.264 (active)
4 | ITM2B (UniProt Q9Y287) | 0.013 | -0.068 | 0.061 | -0.028 | -0.112
5 | MCUR1 (UniProt Q96AQ8) | -0.02 | 0.018 | 0.007 | -0.008 | -0.023
6 | MAGEA8 (UniProt P43361) | 0.075 | -0.035 | 0.02 | -0.119 | 0.077
7 | ILK (UniProt Q13418) | -0.081 | 0.017 | 0.132 | 0.053 | -0.087
8 | LRRFIP1 (UniProt Q32MZ4) | 0.019 | 0.036 | -0.016 | 0.023 | 0.011
9 | LRFN1 (UniProt Q9P244) | -0.069 | 0.183 | 0.042 | -0.02 | -0.411
10 | IKZF1 isoform 2 (UniProt Q13422) | 0.335 | 0.217 | 0.052 | -0.026 | 0.061
11 | KDM1A isoform 2 (UniProt O60341) | -0.05 | 0 | 0.087 | -0.019 | 1.73 (active)
12 | MED22 (UniProt Q15528) | 0.013 | 0.065 | 0.013 | 0.195 | 0
13 | LIMD1 (UniProt Q9UGP4) | 0.006 | 0.004 | -0.014 | -0.005 | 0.028
14 | MED8 isoform 2 (UniProt Q96G25) | 0.011 | -0.053 | -0.381 (active) | – | 0.039
15 | KLHDC4 (UniProt Q8TBB5) | 0.048 | -0.074 | -0.165 | 0.084 | -0.047
16 | LDLR (UniProt P01130) | -0.037 | 0.014 | 0.037 | 0.022 | 0.062
17 | MCL1 (UniProt Q07820) | -0.013 | 0.125 | 0.135 | 0.057 | 0.073
18 | KIF21A isoform 4 (UniProt Q7Z4S6) | -0.003 | -0.024 | 0.061 | -0.077 | 0.014
19 | MAP3K4 isoform 2 (UniProt Q9Y6R4) | -0.047 | 0.026 | 0.057 | -0.034 | 0.018
20 | MICOS13 (UniProt Q5XKP0) | -0.018 | 0.07 | -0.032 | 0 | 0.003
21 | METAP1D (UniProt Q6UB28) | 0.106 | -0.125 | 0.083 | 0.08 | 0.127
22 | ITM2C (UniProt Q9NQX7) | -0.077 | 0.007 | 0.122 | – | -0.121
23 | ILF2 (UniProt Q12905) | 0.047 | -0.078 | -0.141 | 0.14 | 0.034
24 | LEMD2 (UniProt Q8NC56) | -0.031 | 0.136 | 0.114 | -0.017 | 0.005
25 | LUC7L2 (UniProt Q9Y383) | 0.023 | -0.044 | 0.036 | 0.006 | 0.014
26 | LYN (UniProt P07948) | 0.035 | 0.038 | 0.013 | 0.028 | -0.043
27 | IPO9 (UniProt Q96P70) | 0.018 | 0.063 | 0.014 | -0.01 | 0.079
28 | LMBRD1 (UniProt Q9NUN5) | 0.013 | 0.099 | 0.143 | -0.178 | 0.039

Row | Target | log2 fold change [1] | log2 fold change [2] | log2 fold change [3] | log2 fold change [4] | log2 fold change [5]
29 | LUC7L3 (UniProt O95232) | 0.002 | -0.021 | 0.023 | 0.021 | 0.028
30 | LRBA (UniProt P50851) | -0.016 | 0.05 | 0.088 | 0 | -0.023
31 | LTO1 (UniProt Q8WV07) | 0.054 | -0.02 | 0.142 | -0.062 | 0.03
32 | MBLAC1 (UniProt A4D2B0) | -0.019 | 0.067 | -0.064 | – | -0.029
33 | INPP5B (UniProt P32019) | -0.067 | 0.056 | 0.024 | 0.086 | -0.035
34 | MCU (UniProt Q8NE86) | -0.02 | 0.035 | 0.038 | -0.018 | -0.013
35 | MIEN1 (UniProt Q9BRT3) | 0.035 | 0.101 | 0.014 | -0.097 | 0.019
36 | LDAH isoform 2 (UniProt Q9H6V9) | -0.125 | 0.019 | 0.086 | 0.174 | -0.059
37 | MED7 (UniProt O43513) | -0.049 | 0.029 | 0.017 | 0.016 | 0.076
38 | KHDRBS1 (UniProt Q07666) | -0.038 | -0.018 | -0.025 | 0.055 | -0.021
39 | MIER1 isoform 12 (UniProt Q8N108) | -0.012 | 0.073 | 0.059 | 0.016 | 0.02
40 | KXD1 (UniProt Q9BQD3) | -0.178 | 0.079 | 0.042 | -0.079 | 0.034
41 | MAP3K7 (UniProt O43318) | -0.085 | 0.005 | 0.11 | 0.061 | 0.023
42 | LSS (UniProt P48449) | -0.077 | 0.059 | 0.127 | -0.018 | 0.087
43 | MICU2 (UniProt Q8IYU8) | 0.013 | -0.037 | -0.123 | -0.029 | 0.021
44 | LARP4B (UniProt Q92615) | -0.003 | -0.013 | 0 | 0.081 | -0.014
45 | KIFBP (UniProt Q96EK5) | -0.075 | 0.025 | 0.06 | -0.058 | 0.005
46 | LPGAT1 (UniProt Q92604) | -0.068 | -0.136 | -0.02 | 0.086 | 0.074
47 | MFN1 (UniProt Q8IWA4) | 0.058 | 0.042 | 0.05 | 0.07 | -0.01
48 | MASTL (UniProt Q96GX5) | 0.047 | 0.081 | 0.009 | – | -0.02
49 | MAP4K2 (UniProt Q12851) | -0.08 | 0.063 | – | -0.057 | 0
50 | IGFBP3 isoform 2 (UniProt P17936) | – | -0.081 | 0.034 | -0.083 | 0.057
51 | LRBA, A0A494BZW2 | 0.002 | 0.048 | – | 0.113 | 0.014
52 | INTS5 (UniProt Q6P9B9) | -0.091 | – | 0.052 | 0.065 | –
53 | MAN2B2 (UniProt Q9Y2E5) | 0.097 | – | 0.096 | 0.074 | –
54 | MAP4K4 isoform 6 (UniProt O95819) | – | 0.177 | 0.049 | -0.037 | 0.076
55 | IP6K1 (UniProt Q92551) | 0.053 | 0.059 | – | 0.194 | -0.135
